# Compound activity from PubChem.
# HP1b binding inh: HP1-beta chromodomain-methylated histone interaction inhibition | AID 540317 | Potency, µM (titrated, usually from 114 µM), inactives show at the highest dose activity change, negative = inhibition, actives largely listed as inhibitors | actives 0.56% (n = 390,000) | AlphaScreen HP1-beta / biotin-H3K9me3 peptide binding | P83916; also: potency is read from the fitted curve at half-maximal effect; nearly all actives have a fitted effect of over 70% in size
#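 AlphaScreen: HP1-beta (50 nM) preformed 30 min with biotin-H3(1-18)K9me3 peptide (50 nM) in PBS pH 7.4, 0.01% Tween-20. Compound added for 30 min at RT, then streptavidin donor/nickel chelate acceptor beads (10 ug/mL) for 30 min.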
# BAZ2B inh: inhibitors of human BAZ2B bromodomain. Q9UIF8. AID 504333. actives 4.4% (n = 360,000). Potency, µM (highest dose often 114 µM), for inactives: at the top dose activity change, negative = inhibition, most hits filed as inhibitors. AlphaScreen BAZ2B-H3K14Ac peptide displacement; also: potency is read from the fitted curve at half-maximal effect; % is scaled to controls: 0 for no effect and ±100 for the full control effect; nearly all actives have a fitted effect of over 60% in size
#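 AlphaScreen displacement of biotin-H3(5-23)K14Ac peptide (50 nM final) from BAZ2B (50 nM final) in PBS pH 7.4, 0.01% Tween-20; complex preformed 30 min RT, then compounds (top 110 uM) 30 min RT, beads 20 min dark.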
# L3MBTL1 inh: L3MBTL1 (human) inhibition; Q9Y468; AlphaScreen L3MBTL1–H3K9me1 peptide binding; Potency, µM (doses to about 57.1 µM), for the others: top-dose activity, negative = inhibition, usual class: inhibitors; actives 0.66% (n = 230,000); AID 485360; also: potency is read from the fitted curve at half-maximal effect; % is scaled to controls: 0 for no effect and ±100 for the full control effect; nearly all actives have a fitted effect of over 60% in size
# Target sequence (Q9Y468 whole entry, looked up): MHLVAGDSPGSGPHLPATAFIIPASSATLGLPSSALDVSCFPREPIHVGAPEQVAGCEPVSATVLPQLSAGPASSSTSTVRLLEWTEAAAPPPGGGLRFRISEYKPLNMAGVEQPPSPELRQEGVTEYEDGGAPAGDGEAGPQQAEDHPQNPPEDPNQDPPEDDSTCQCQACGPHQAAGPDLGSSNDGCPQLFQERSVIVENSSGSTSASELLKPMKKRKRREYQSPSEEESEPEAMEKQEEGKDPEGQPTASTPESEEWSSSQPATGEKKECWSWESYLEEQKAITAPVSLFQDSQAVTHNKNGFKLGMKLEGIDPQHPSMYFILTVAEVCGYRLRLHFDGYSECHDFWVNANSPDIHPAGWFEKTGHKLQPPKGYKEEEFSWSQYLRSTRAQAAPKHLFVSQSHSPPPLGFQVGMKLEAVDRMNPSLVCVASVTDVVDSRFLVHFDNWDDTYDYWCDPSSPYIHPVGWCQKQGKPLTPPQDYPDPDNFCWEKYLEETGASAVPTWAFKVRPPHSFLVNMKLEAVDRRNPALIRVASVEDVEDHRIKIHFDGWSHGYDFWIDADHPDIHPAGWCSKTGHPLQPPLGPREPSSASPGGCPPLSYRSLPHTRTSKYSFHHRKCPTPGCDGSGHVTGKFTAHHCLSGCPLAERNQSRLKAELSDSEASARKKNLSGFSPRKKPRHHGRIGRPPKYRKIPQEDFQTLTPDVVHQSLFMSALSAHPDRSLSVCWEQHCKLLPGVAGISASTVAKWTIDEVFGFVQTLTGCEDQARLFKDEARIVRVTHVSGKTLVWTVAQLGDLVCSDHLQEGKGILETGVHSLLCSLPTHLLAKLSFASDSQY
#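 L3MBTL1 (50 nM) pre-complexed 30 min with biotinylated H3(1-15)K9me1 peptide (75 nM), then compounds added for 30 min at room temperature; AlphaScreen streptavidin donor/nickel chelate acceptor beads (10 ug/mL final) read after 30 min dark incubation.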
# JMJD2A Tudor: blocks the human JMJD2A Tudor domain; O75164; AlphaScreen JMJD2A-Tudor / H3K4me3 peptide binding; Potency, µM (titrated, usually from 114 µM), for the others: at the highest dose activity change, negative = inhibition, most hits filed as inhibitors; actives 4.4% (n = 390,000); AID 504339; also: potency is read from the fitted curve at half-maximal effect; % is scaled to controls: 0 for no effect and ±100 for the full control effect; nearly all actives have a fitted effect of over 50% in size
# PLK1 PBD block: inhibitors of human PLK1 polo-box domain binding; P53350; Plk1 PBD binding of FITC phosphopeptide, fluorescence polarization; Potency, µM, for the others: max response, negative = inhibition, hits mostly inhibitors; actives 2.8% (n = 360,000); AID 720504; also: potency is read from the fitted curve at half-maximal effect; series mostly up to about 57 µM; % is scaled to controls: 0 for no effect and ±100 for the full control effect; nearly all actives have a fitted effect of over 65% in size
# VDR inh: inhibitors of human vitamin D receptor. VDR-SRC2-3 peptide fluorescence polarization, 2 h. AID 504847. actives 0.93% (n = 400,000). Potency, µM, inactives show max response, negative = inhibition, most hits filed as inhibitors; also: potency is read from the fitted curve at half-maximal effect; % is scaled to controls: 0 for no effect and ±100 for the full control effect
#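 After 23 nl compound addition and a short centrifugation, plates sat for 2 hours at ambient temperature; polarization of fluorescence then indicated loss of VDR binding to peptide SRC2-3.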
# USP1-UAF1 confirm: USP1-UAF1 deubiquitinase inhibition validated; shares compounds with VDR inh; Ub-Rhodamine cleavage, fluorescence kinetic read; Potency, µM (titrated, usually from 114 µM), inactives show at the top dose activity change, negative = inhibition, hits mostly inhibitors; actives 50% (n = 50)
# VDR inh confirm: inhibits human vitamin D receptor, primary hit validation. actives 89% (n = 840). Potency, µM, usual class: inhibitors. VDR-coactivator inhibition assay, qHTS confirmation. shares compounds with VDR inh; also: potency is read from the fitted curve at half-maximal effect
# VDR FP fluor: blocks human VDR-coactivator binding in fluorescein assay | shares compounds with VDR inh | VDR-coactivator binding, fluorescein fluorescence polarization | Potency, µM (highest dose often 57.1 µM), for the others: at the highest dose activity change, negative = inhibition, hits mostly inhibitors | actives 48% (n = 840) | AID 602200; also: potency is read from the fitted curve at half-maximal effect
# VDR bla: confirmation of human vitamin D receptor inhibitors in reporter cells | AID 602202 | actives 23% (n = 840) | Potency, µM (top dose mostly 46.1 µM), for inactives: at the highest dose activity change, negative = inhibition, actives largely listed as inhibitors | VDR beta-lactamase reporter cells, FRET ratio; cells co-treated with VDR agonist LG190178 | shares compounds with VDR inh; also: potency is read from the fitted curve at half-maximal effect; % is scaled to controls: 0 for no effect and ±100 for the full control effect
# VDR viability: cell toxicity, VDR inhibitor hit counter-screen; cytotoxicity counter-screen, cell viability, qHTS; Potency, µM (top dose mostly 48.3 µM), for the others: at the highest dose activity change, negative = cytotoxicity, most hits filed as cytotoxic; actives 18% (n = 840); shares compounds with VDR inh;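 also: potency is read from the fitted curve at half-maximal effect; plate controls were DMSO for no effect and high-concentration cycloheximide for full effect; nearly all actives have a fitted effect of over 75% in size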
# * marks the source's active call; other numbers are inactive results; ? = inconclusive; nt = not tested or not shown; [ ] = remark or other dose. Most compounds without a hit are left out; they make up all but 6.9% or so of the library. Calls follow the shape of the dose curve; as a rule, active = well fitted curve in the direction sought with a large enough effect; inconclusive = small, poorly fitted or top-dose-only effect, or another doubt; inactive = no such curve, though single readings can be large; an effect the other way counts as inactive or inconclusive.
SMILES,HP1b binding inh,BAZ2B inh,L3MBTL1 inh,JMJD2A Tudor,PLK1 PBD block,VDR inh,VDR inh confirm,VDR FP fluor,VDR bla,VDR viability,others
O=c1[nH]c(/C=C/c2ccc(Cl)cc2Cl)c([N+](=O)[O-])c(=O)[nH]1,6%,56µM*,-8%,-21%,-15%,18µM*,4.7*,?,-16%,21%,
Cc1cccc(-c2nc3c4ccccc4nc(N4CCN(c5ccccc5F)CC4)n3n2)c1,44%,2%,nt,-7%,nt,-2%,nt,nt,nt,nt,
Cn1cnc([N+](=O)[O-])c1S(=O)(=O)c1cccc(Cl)c1,46%,0%,6%,-20%,?,45µM*,?,25µM*,?,10µM*,
CCSC1=NC(C)(C)C=C(/C=C/c2ccc(Cl)cc2Cl)N1,-17%,-7%,nt,-29%,?,?,14*,16µM*,23µM*,?,
Cc1oc2c(c1C(=O)c1ccc(Cl)cc1)C(=O)C(=O)c1ccccc1-2,3%,?,-4%,?,?,?,3.5*,3.5µM*,2.9µM*,3.8µM*,
Cc1ccc(-c2cc(C(=O)N3CCN(C(=O)c4ccco4)CC3)[nH]n2)c(C)c1,45%,-19%,nt,5%,0%,8%,nt,nt,nt,nt,
COC(=O)c1ccc(NC(=O)CO/N=C2\CCCc3nonc32)cc1,5%,-31%,-8%,-19%,-6%,-10%,nt,nt,nt,nt,
COc1ccccc1NS(=O)(=O)c1cc(N)ccc1N1CCOCC1,?,nt,-4%,-31%,0%,79µM*,21*,20µM*,25%,32%,
C=CCOc1ccccc1C1C2=C(CC(C)(C)CC2=O)Nc2c1c(=O)n(C)c(=O)n2C (stereo not drawn),8%,5%,5%,-17%,-11%,-9%,nt,nt,nt,nt,
CC(/C=N/n1c(-c2ccc(C)cc2)n[nH]c1=S)=C\c1ccco1,?,-29%,-14%,?,?,?,nt,nt,nt,nt,
O=c1[nH]c(/C=C/c2cccc([N+](=O)[O-])c2)c([N+](=O)[O-])c(=O)[nH]1,-6%,13%,13%,-4%,-5%,28µM*,12*,7.1µM*,24%,?,
O=C(CSc1nnc(-c2cccs2)n1-c1ccccc1)NCc1ccc2c(c1)OCO2,29%,-8%,nt,-29%,-6%,2%,nt,nt,nt,nt,
COc1ccc(Cc2c(O)nc(SC)n(C(C)=O)c2=O)cc1,17%,2%,nt,-20%,-14%,?,?,5.6µM*,7%,6%,
CC(=O)Nc1ccc(S(=O)(=O)Nc2ccc([N+](=O)[O-])cc2)cc1,nt,nt,nt,nt,nt,6%,nt,nt,nt,nt,
O=C1Nc2ccc(I)cc2/C1=C/c1cc(Br)c(O)c(Br)c1,nt,nt,nt,nt,nt,25µM*,nt,nt,nt,nt,USP1-UAF1 confirm=74µM*
